14-3-3 Bad inh: disrupts binding of bovine 14-3-3 zeta to phospho-Bad peptide. TR-FRET 14-3-3zeta/Dy647-pBad peptide displacement, 1 h. 220,000 compounds, 0.71% hits. inhibition, % at 21.7 µM. AID 781;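 active = inhibition above about 70%, limit read from the data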;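 also: 0% = full 14-3-3 plus peptide FRET controls and 100% = background without 14-3-3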
MCL1-BIM inh: inhibitors of human MCL1 binding to BIM-BH3 peptide; inhibition, % at 10.9 µM; 320,000 compounds, 0.68% hits; AID 2057; GST-MCL1 / FITC-Bim-BH3 fluorescence polarization; Q07820;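 active = inhibition above the mean inhibition of all tested compounds plus 3 SD, set per campaign, cut at about 40% in these data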;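 also: 0% = DMSO wells and 100% = unlabeled Bim-BH3 peptide control; higher means more loss of mP so more displacement of Bim peptide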
Target sequence (Q07820 whole entry, looked up): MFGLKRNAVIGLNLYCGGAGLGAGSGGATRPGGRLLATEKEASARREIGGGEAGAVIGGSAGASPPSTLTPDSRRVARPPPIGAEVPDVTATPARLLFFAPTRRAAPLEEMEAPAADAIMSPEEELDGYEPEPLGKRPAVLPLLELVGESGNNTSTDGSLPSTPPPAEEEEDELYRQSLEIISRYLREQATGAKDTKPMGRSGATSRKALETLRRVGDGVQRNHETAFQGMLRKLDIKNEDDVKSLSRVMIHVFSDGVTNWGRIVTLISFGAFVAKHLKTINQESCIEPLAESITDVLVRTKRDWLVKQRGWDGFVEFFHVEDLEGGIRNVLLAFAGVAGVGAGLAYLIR
Mcl1 Noxa PPI: Mcl-1/Noxa interaction inhibition; AID 1022; inhibition, % at 21.7 µM; Q07820; TR-FRET Mcl-1/Noxa peptide binding, 2 h; 220,000 compounds, 1.5% hits;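 active = compounds that cut the protein-peptide binding signal by more than 50% relative to plate controls in a single-dose test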;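 also: His-tagged Mcl-1 with rhodamine Noxa BH3 peptide and terbium anti-His antibody; 0% = Mcl-1 plus Noxa peptide wells and 100% = peptide-only wells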
eIF4E-4G inh: eIF4E/eIF4G interaction inhibition in translation initiation; inhibition, % at 21.7 µM; P63073+Q04637; 220,000 compounds, 0.37% hits; TR-FRET eIF4E-eIF4GI(517-606) binding, 2 h; AID 782;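 active = inhibition above about 30%, limit read from the data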;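 also: 0% = full FRET control wells and 100% = background wells lacking eIF4GI fragment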
Bim-Mcl-1: inhibitors of Bim-Mcl-1 interaction, human | 190,000 compounds, 0.1% hits | AID 1009 | Q07820 | Bead-based flow cytometry, Bim peptide-Mcl-1 binding | inhibition, % at 10 µM; in the data active = inhibition above about 40%;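 also: 0% = no compound tracer wells and 100% = peptide blocker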
Mcl1 Bid PPI: disrupts binding of human Mcl-1 to Bid peptide | TR-FRET Mcl-1/Bid-Dy647 peptide binding, 1536-well | inhibition, % at 21.7 µM | 220,000 compounds, 0.97% hits;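 active = compounds that cut the binding signal by more than half at the single screening dose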;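 also: His-tagged Mcl-1 with europium anti-His antibody binding Bid BH3 peptide; 0% = Mcl-1 plus peptide wells and 100% = peptide-only wells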
Starred values were filed as active, the others as inactive; [ ] = remark or other dose. A selection: hits, their analogues and other compounds. The true share with any hit is near 2.6%.

`COc1ccc(CCNC(=O)COc2ncnc3cc([N+](=O)[O-])ccc23)cc1` gave 14-3-3 Bad inh 10.4, MCL1-BIM inh 4.4, Mcl1 Noxa PPI 32.0, eIF4E-4G inh 3.6, Bim-Mcl-1 1.0 and Mcl1 Bid PPI 1.4.
O=C1N/C(=N/Nc2ccccc2)S/C1=C\c1ccccc1 was read as 14-3-3 Bad inh -3.7, MCL1-BIM inh 18.7, Mcl1 Noxa PPI 97.1*, eIF4E-4G inh -0.5, Bim-Mcl-1 -5.0 and Mcl1 Bid PPI -55.7.
For CC1CC(C)CN(CCOCCSc2ccccc2)C1 (configuration not stated) the results were 14-3-3 Bad inh 21.1, MCL1-BIM inh 7.3, Mcl1 Noxa PPI 17.7, eIF4E-4G inh -1.8, Bim-Mcl-1 -5.0 and Mcl1 Bid PPI 69.0*.
Screening CC(=O)OCc1c(C(F)(F)F)nn(C)c1SCc1ccc(Cl)cc1 returned 14-3-3 Bad inh 140.5*[fluorescence artefact?], MCL1-BIM inh 9.5, Mcl1 Noxa PPI -5.9, eIF4E-4G inh 0.1, Bim-Mcl-1 -2.0 and Mcl1 Bid PPI 10.0.
Screening COc1ccc(N(CC(=O)NCc2ccc(C)cc2)S(=O)(=O)c2c(C)noc2C)cc1 returned MCL1-BIM inh 10.4.
CCc1cccc(C)c1NC(=O)Nc1c(Br)cnn1C was read as MCL1-BIM inh 4.7.
Screening CC(C)CNC(=O)Cn1c(=O)c2c(ncn2CC(C)C)n(Cc2ccccc2)c1=O returned 14-3-3 Bad inh 89.9*, MCL1-BIM inh 7.6, Mcl1 Noxa PPI 6.3, eIF4E-4G inh -0.4, Bim-Mcl-1 -5.0 and Mcl1 Bid PPI -16.4.
Cc1ccc(N2C(=O)C3C(C2=O)C(C(=O)c2ccc(Cl)cc2)N2CCCC32)cc1 (configuration not stated) was read as 14-3-3 Bad inh 29.7, MCL1-BIM inh 72.2*, Mcl1 Noxa PPI 8.9, eIF4E-4G inh -8.0, Bim-Mcl-1 -3.0 and Mcl1 Bid PPI -9.4.
`O=C(CCC(=O)c1ccc(Cl)cc1)NCc1ccccc1` gave MCL1-BIM inh 3.6.
For O=C(NCCCO)c1ccc2nc(-c3ccco3)c(-c3ccco3)nc2c1 the results were 14-3-3 Bad inh 10.4, Mcl1 Noxa PPI 91.3*, eIF4E-4G inh 5.6, Bim-Mcl-1 18.0 and Mcl1 Bid PPI -19.5.
For COc1cc(/C=C(\C#N)c2nc3ccccc3s2)ccc1OCC(=O)Nc1ccccc1 the results were 14-3-3 Bad inh -0.4, MCL1-BIM inh -94.3, Mcl1 Noxa PPI 17.0, eIF4E-4G inh -0.3, Bim-Mcl-1 0.0 and Mcl1 Bid PPI 78.3*.
`CN(C)S(=O)(=O)c1cccc(N=c2scc(-c3ccc4c(c3)NC(=O)CO4)n2CC2CCCO2)c1` (configuration not stated) gave 14-3-3 Bad inh 70.4*, MCL1-BIM inh 3.0, Mcl1 Noxa PPI -2.8, eIF4E-4G inh -17.9, Bim-Mcl-1 -1.0 and Mcl1 Bid PPI 74.2*.
For Cc1c(N/C=C(\Cl)C(=O)C(F)(F)F)c(=O)n(-c2ccccc2)n1C the results were 14-3-3 Bad inh -16.1, MCL1-BIM inh -6.3, Mcl1 Noxa PPI 1.8, eIF4E-4G inh -0.2, Bim-Mcl-1 0.0 and Mcl1 Bid PPI -25.3.
Screening CN(C)/C=C/C(=O)c1ccc(C(F)(F)F)cc1F returned 14-3-3 Bad inh -8.2, MCL1-BIM inh 1.2, Mcl1 Noxa PPI 19.9, eIF4E-4G inh 1.4, Bim-Mcl-1 100.0* and Mcl1 Bid PPI -22.6.
`CSc1ccccc1NC(=O)CN(C)CC(=O)Nc1ccccc1N1CCOCC1` gave 14-3-3 Bad inh -8.8, MCL1-BIM inh -5.8, Mcl1 Noxa PPI 9.4, eIF4E-4G inh 1.7, Bim-Mcl-1 -2.0 and Mcl1 Bid PPI -10.1.
`O=C(CSc1nnc(-c2ccco2)o1)c1ccc[nH]1` gave 14-3-3 Bad inh -2.4, MCL1-BIM inh 7.5, Mcl1 Noxa PPI 55.7*, eIF4E-4G inh 12.8, Bim-Mcl-1 -23.0 and Mcl1 Bid PPI -25.1.
Cc1ccc(Oc2nc3ccccc3n3cccc23)cc1 was read as 14-3-3 Bad inh -12.1, MCL1-BIM inh 5.4, Mcl1 Noxa PPI 8.8, eIF4E-4G inh 1.0, Bim-Mcl-1 -5.0 and Mcl1 Bid PPI 2.1.
For O=C(N/N=C/c1cc2c(c([N+](=O)[O-])c1)OCO2)c1ccncc1 the results were MCL1-BIM inh 7.9.
